High-throughput results: PubChem BioAssay, The Scripps Research Institute Molecular Screening Center
Sampled rows, rich in hits. Any-hit rate of the full collection: about 3.5%.
FBW7 activator – human FBW7 E3 ligase activation, primary screen | Q969H0 | AlphaScreen FBW7–phospho-cyclin E peptide binding, activator screen | AID 1259310 | 650,000 tested, 0.13% active | normalized activity (activation), % at 26.1 µM; in the data active = normalized activity above about 1.9%;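 also: purified mutant Fbw7 with reduced substrate affinity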
MITF primary – blocks human microphthalmia-associated transcription factor. O75030. AlphaScreen MITF homodimerization, bead proximity signal. inhibition, % at 2.6 µM. 650,000 tested, 0.91% active; in the data active = inhibition above about 50%;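 also: 0% = vehicle wells with protein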
Target sequence (O75030 whole entry, looked up): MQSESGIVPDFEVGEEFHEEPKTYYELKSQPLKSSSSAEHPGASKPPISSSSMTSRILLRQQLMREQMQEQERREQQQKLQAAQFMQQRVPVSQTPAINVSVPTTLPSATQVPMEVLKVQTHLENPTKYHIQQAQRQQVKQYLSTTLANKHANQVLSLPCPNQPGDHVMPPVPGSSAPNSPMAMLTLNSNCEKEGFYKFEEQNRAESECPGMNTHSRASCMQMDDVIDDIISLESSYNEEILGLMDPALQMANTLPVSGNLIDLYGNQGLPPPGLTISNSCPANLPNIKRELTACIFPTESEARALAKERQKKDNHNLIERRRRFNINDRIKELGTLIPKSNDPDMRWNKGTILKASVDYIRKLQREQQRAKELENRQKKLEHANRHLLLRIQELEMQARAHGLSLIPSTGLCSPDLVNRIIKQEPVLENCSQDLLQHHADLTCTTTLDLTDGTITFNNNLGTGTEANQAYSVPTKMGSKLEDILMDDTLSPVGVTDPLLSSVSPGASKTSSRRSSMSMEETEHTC
TEAD-YAP block – TEAD-YAP interaction inhibition; HEK-TIYL cells, TEAD-Gal4/YAP UAS-luciferase luminescence; inhibition, % at 9.12 µM; AID 1259422; 640,000 tested, 1.4% active; in the data active = inhibition above about 32%;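 also: 0% = median of test compound wells and 100% = reference inhibitor wells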
GPR151 ag – human GPR151 activation | Q8TDV0 | PathHunter beta-arrestin GPR151 cells, luminescence | activation, % at 11.2 µM | 650,000 tested, 1% active; in the data active = activation above about 4.9%;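 also: 0% = median of compound wells and 100% = cells with positive control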
GPR151 confirm – confirmation of human GPR151 activators; activation, % at 11.2 µM; 6,700 tested, under 10 active; shares compounds with GPR151 ag; GPR151 PathHunter beta-arrestin cells, luminescence, 90 min; % of EA-reagent control over plate median;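 active = mean percent activation across replicates above the confirmation screen cutoff of 4.91%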
GPR119 counter – GPR119 activation, counter-screen for GPR151 activators; 6,700 tested, 0.3% active; GPR119 PathHunter beta-arrestin cells, luminescence, 90 min; 0 = compound-well median, 100 = enzyme-acceptor control; activation, % at 11.2 µM; shares compounds with GPR151 ag;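 active = mean percent activation in the counterscreen above 29.09%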;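 also: counterscreen on off-target GPR119 to flag nonselective hits from the GPR151 activator screen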
The depositor's hits bear a star; · = no result shown.

SMILES	FBW7 activator	MITF primary	TEAD-YAP block	GPR151 ag	GPR151 confirm	GPR119 counter
CC(C)CCNC(=O)c1cc(=O)[nH]c2ccc(Br)cc12	0.1	4.2	1.9	-0.3	·	·
COc1cc(Br)cc2cc(C(N)=O)c(=O)oc12	-0.4	-4.0	4.1	-0.6	·	·
O=C1[C@@H]2CCCN2C(=O)[C@H]2CN(Cc3cnn(-c4cccc(Cl)c4)c3)CCN12	-0.2	-2.4	4.0	-0.2	·	·
CN1C(=O)/C(=C2/Sc3ccccc3N2C)SC1=Nc1ccc(O)cc1	-0.2	8.9	-20.6	6.4*	-0.4	-8.4
O=C1N(Cc2ccc(F)cc2F)CCN1c1ccc2c(c1)OCO2	-0.2	11.9	-52.5	9.8*	-0.3	9.3
O=C(CN1CCN(C(=O)c2ccccc2)CC1)Nc1ccc(Br)cn1	0.2	13.2	-3.1	5.6*	-0.1	-2.1
CCCCCCCCCCCCCC/C(C(=O)O)=C(\C)C(=O)O	0.0	14.6	6.1	9.5*	2.2	-3.5
COc1ccc(F)cc1S(=O)(=O)N1CCN(CC(=O)c2ccco2)CC1	0.0	48.2	-11.4	-0.9	·	·
O=C1OC(c2cccc3ccccc23)=N/C1=C/c1cccc(Br)c1	0.0	14.1	-1.4	1.2	·	·
Cc1ccc(NC(=O)CSc2nncc(=O)[nH]2)c(C)c1	0.1	-1.0	10.5	0.1	·	·
COc1ccc(NC(=O)CCc2c(C)nc3cc(-c4ccccc4OC)nn3c2C)cc1	-0.1	-6.6	-27.1	-0.1	·	·
O=C(CN1CCN(S(=O)(=O)c2ccc(Br)cc2)CC1)Nc1ccc(Cl)c(C(F)(F)F)c1	0.0	-5.0	10.8	5.8*	-1.2	-6.2
CN(C(=O)c1ccc(S(=O)(=O)c2ccccc2Cl)c([N+](=O)[O-])c1)C1CCCCC1	0.0	14.8	9.8	-0.9	·	·
O=C(CSc1nc2ccc(N3C(=O)c4cccc5cccc(c45)C3=O)cc2s1)NC1CC1	0.0	7.4	0.1	-0.1	·	·
CCOC(=O)c1nc(Nc2ccc(OC(C)C)cc2)c2ccccc2n1	-0.1	7.5	4.8	8.8*	1.7	6.5
CCn1nc(C)c(CN2CCC3(CC2)CC3C(=O)NCc2ccccc2)c1C (stereo unspecified)	0.1	-2.6	7.8	5.4*	0.3	0.1
O=C(CN1C(=O)c2ccccc2C1=O)Nn1c(-c2cccc(Cl)c2)nc2ccccc2c1=O	1.3	19.2	-10.2	6.7*	-0.2	13.4
COc1ccc(/C=N/NC(=O)c2ccc(=O)n(C)c2)cc1OC	0.1	-8.5	-13.0	10.2*	-0.8	-2.5
Cc1cc(C)cc(NS(=O)(=O)c2cc(C(N)=O)ccc2C)c1	0.3	13.9	6.6	13.0*	-0.1	7.8
O=C(Nc1ccc(Oc2ccccc2)cc1)Nc1cccc([N+](=O)[O-])c1	0.6	22.7	-7.5	7.0*	-0.3	1.2
NC(CC(=O)O)C(=O)O (stereo unspecified)	-0.1	12.4	-16.6	7.8*	0.4	3.2
O=C(/C=C/c1c(F)cccc1Cl)NCCN1CCOCC1	-0.1	-4.8	-3.5	6.2*	-1.0	-11.9
CCOC(=O)C1C(=O)C=C(c2ccc(C)cc2)CC1c1ccccc1OCC (stereo unspecified)	0.5	14.7	3.1	5.3*	0.1	-0.1
O=C(COc1ccc(Cl)cc1)NCC(c1ccco1)N1CCOCC1 (stereo unspecified)	-0.4	-0.4	12.7	6.2*	1.8	3.4
Cc1nc2nc(NCc3ccc(Br)cc3)[nH]n2c(=O)c1C	0.1	4.4	0.3	-0.6	·	·
SMILES	FBW7 activator	MITF primary	TEAD-YAP block	GPR151 ag	GPR151 confirm	GPR119 counter
CC1CCCC(C)N1CC(O)COc1ccc(N)cc1 (stereo unspecified)	0.1	-2.3	6.9	4.9*	0.1	-4.7
NS(=O)(=O)c1ccc(S(=O)(=O)N2CCCN(Cc3ccccc3)C2)cc1	-0.2	-2.4	1.5	-0.6	·	·
COc1cccc(/C=N/N(CCC#N)C2=NS(=O)(=O)c3ccccc32)c1O	0.0	8.9	-0.9	10.4*	0.7	-6.9
COc1cc2c(cc1NC(=O)c1cccc([N+](=O)[O-])c1)oc1ccccc12	0.0	8.0	-1.2	6.9*	0.8	0.2
COc1ccc(/C=C(\NC(=O)c2ccc([N+](=O)[O-])cc2)C(=O)N2CCCCC2)cc1	-0.1	-5.2	5.4	0.9	·	·
COc1ccc(N2CCN(C(=O)C(c3ccccc3)c3ccccc3)CC2)nn1	-0.2	7.0	2.9	5.7*	0.9	0.7
O=C(O)CSCC(=O)Nc1ccccc1C(F)(F)F	0.1	7.6	1.0	-0.8	·	·
CC1CCCCN1CCNC(=O)C1(S(=O)(=O)c2ccc(Cl)cc2)CC1 (stereo unspecified)	-0.1	2.6	-4.1	6.7*	0.3	16.1
CC(=O)Nc1ccc(NC(=O)c2cccc(-c3ccc(C(N)=O)cc3)n2)cc1	-0.2	5.2	5.2	12.6*	0.3	-6.4
COC(=O)C1C(=O)NC(SCc2ccccc2)=C(C#N)C1c1ccc(C)cc1 (stereo unspecified)	-0.1	-2.5	3.5	1.1	·	·
O=C(CS(=O)(=O)Cc1ccccc1)N1CCN(c2ccc([N+](=O)[O-])cc2)CC1	-0.1	1.3	12.3	-0.1	·	·
CCCC(=O)Nc1ccccc1NC(=O)Cc1ccc(OC)cc1	0.0	15.9	-0.5	5.4*	-0.3	-12.1
Cc1ccc(O)c(N/C=C/C(=O)c2ccc(F)cc2)c1	-0.1	12.9	-57.4	-0.8	·	·
CCOCCCNC(=O)Cn1ncc2c1-c1cc(C)ccc1OC2	-0.1	4.8	5.0	0.4	·	·
C=CCNC(=O)c1cc(OCc2ccccc2)c(OCc2ccccc2)c(OCc2ccccc2)c1	0.5	-28.2	2.4	-0.9	·	·
CCC(CC)C(=O)Nc1ccc(OC)c(OC)c1	0.0	-4.5	6.3	-1.2	·	·
COc1ccc(-c2cncc(C(=O)NCCO)c2)cc1	-0.1	-0.7	-4.6	-1.1	·	·
CC(NC(=S)Nc1ccc(F)cc1F)c1ccncc1 (stereo unspecified)	0.1	17.5	5.5	0.8	·	·
CNC(=O)C(=O)NCC(c1ccco1)S(=O)(=O)c1ccc(Cl)cc1 (stereo unspecified)	0.5	10.8	17.8	5.2*	-0.9	-7.2
O=C1C(=O)N(c2nc3ccccc3s2)C(c2ccccc2)/C1=C(\O)c1ccccc1 (stereo unspecified)	0.0	8.9	11.8	4.9*	1.2	14.8
COc1ccc2[nH]c(=O)c(CN(Cc3cccnc3)C(=O)Nc3ccccc3)cc2c1	0.1	2.8	17.1	-0.6	·	·
O=C(CCNC(=O)c1ccccc1)N/N=C/c1ccccc1[N+](=O)[O-]	0.8	5.4	-12.0	0.6	·	·
CC(C)(C)NS(=O)(=O)c1ccc2nc(NC(=O)c3cccnc3)sc2c1	-0.1	-4.7	-5.0	6.2*	0.9	12.8
Cc1ccc(C)c(C(=O)Cn2c(=O)oc3ccccc32)c1	0.0	-11.2	3.0	0.1	·	·
O=C(CC1C(=O)NCCN1CC(c1ccccc1)c1ccccc1)NC1CCC(O)CC1 (stereo unspecified)	0.0	12.3	1.6	5.3*	-1.1	-6.9
